# Results as given in PubChem BioAssay.
# Test: probe aEGFR binding to arrayed compounds – biochemical, biotinylated probe, 635/667 nm fluorescence, primary screen (AID 1097);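 further: probe is a biotinylated anti-EGFR antibody binding compounds printed on slides; score combines fluorescence near 667 nm and signal to noise of each spot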
# Conditions: small-molecule microarray, higher = more signal
row,Compound,composite z-score
1,O=c1cccc(CCc2ccccc2)o1,-0.171
2,COc1ccc([Si](C)(C)[C@H]2[C@H](CCn3cc(CCO)nn3)O[C@@]3(C(=O)N(Cc4ccc(N5CCOC5=O)cc4)c4ccccc43)[C@@H]2C)cc1,-0.212
3,C=CC[C@@H](OC(=O)Nc1ccc(OC)cc1)c1ccc(O)c2ccccc12,0.0225
4,CC(c1ccccc1)C(O)C1C=CC2C(=O)NC(=O)C2N1Nc1ccccn1 (stereo unspecified),-0.0159
5,CC(C)CNC(=O)[C@@H]1c2ccccc2C(=O)N(Cc2cc(C(F)(F)F)cc(C(F)(F)F)c2)[C@H]1c1ccc(CO)cc1,-0.0682
6,C[C@]1(C(=O)NCc2ccccc2)c2ccccc2C(=O)N(Cc2cc(F)cc(C(F)(F)F)c2)[C@H]1c1ccc(CO)cc1,-0.253
7,O=C1O[C@H](c2ccccc2)[C@H](c2ccccc2)N2[C@H]1[C@@H](C(=O)Nc1nc3ccccc3s1)[C@]1(C(=O)Nc3ccccc31)[C@H]2c1ccc(O)cc1,-0.0644
8,CN(C)CCCNC(=O)[C@@]1(Cc2ccccc2I)c2ccccc2C(=O)N(Cc2ccccc2C(F)(F)F)[C@H]1c1ccc(CO)cc1,-0.295
9,CCCCCN1CC=CC23O[C@@H]4C=CCOC(=O)[C@@H]4[C@H]2C(=O)N(CCCO)[C@@H]3C1=O (stereo partly specified),-0.185
10,C=C(CCCC)/C(=C/C[C@H](OC(C)=O)c1ccc(CO)o1)c1cnc2ccccc2c1,0.0324
11,CC(C)NC(=O)[C@@]1(Cc2ccccc2I)c2ccccc2C(=O)N(Cc2ccccc2)[C@H]1c1ccc(CO)cc1,-0.0605
12,O=C1C2C=CC(C(O)c3ccc(B(O)O)cc3)N(Nc3ccccc3)C2C(=O)N1c1ccccc1 (stereo unspecified),-0.041
13,O=C1C[C@]2(c3ccc([N+](=O)[O-])cc3)C(=O)N(CC(F)(F)F)c3cc(CO)ccc3[C@H]2N1CC12CC3CC(CC(C3)C1)C2,-0.0972
14,N#Cc1ccc(NN2C(C(O)c3cccs3)C=CC3C(=O)N(c4ccccc4)C(=O)C32)cc1 (stereo unspecified),-0.0357
15,COCCOC(=O)N1C(=O)[C@@]2(c3cc(C#CCNC(N)=O)ccc31)[C@H](C(=O)N1CCc3cc(OC)c(OC)cc3C1)[C@H]1C(=O)O[C@H](c3ccccc3)[C@H](c3ccccc3)N1[C@@H]2c1ccc(OCCO)cc1,-0.0734
16,CC(=O)Nc1cc(Br)ccc1C(=O)O,-0.156
17,C=CCOC(=O)[C@@H]1[C@H]2C(=O)O[C@H](c3ccccc3)[C@H](c3ccccc3)N2[C@H](c2ccc(OCCOC(=O)[C@@H]3C[C@@H]4C(=O)N[C@@H](Cc5ccccc5)C(=O)N4[C@@H]3c3cccc(OCCO)c3)cc2)[C@@]12C(=O)Nc1ccc(I)cc12,0.0042
18,[N-]=[N+]=NCc1ccccc1C[C@]1(C(=O)O)N=C(c2ccc(OCCCO)cc2)O[C@H]1c1ccccc1CN=[N+]=[N-],0.0617

row,Compound,composite z-score
1,NCCCCCNC(=O)[C@H]1C[C@H]2C(=O)NCC(=O)N2[C@H]1c1cccc(OCCO)c1,0.0311
2,COc1cc2c(cc1OC)CN(C(=O)[C@@H]1[C@H]3C(=O)O[C@H](c4ccccc4)[C@H](c4ccccc4)N3[C@H](c3ccccc3OCCO)[C@@]13C(=O)Nc1ccc(C#CCNC(N)=O)cc13)CC2,-0.0873
3,C=C(COC)C(=O)CC[C@H](OC(C)=O)c1cccc(OCCO)c1,-0.263
4,CCOC(=O)C[C@H]1[C@H](OC(=O)Cc2ccc3c(c2)OCO3)[C@@H](NC(=O)C2CCCCC2)c2cc(OCCCO)ccc2N1C(=O)Cc1ccc(OC)cc1,-0.0234
5,COCCOC(=O)N1C(=O)[C@@]2(c3cc(C#CCNC(N)=O)ccc31)[C@H](c1ccc(OCCO)cc1)N1[C@H](c3ccccc3)[C@H](c3ccccc3)OC(=O)[C@H]1[C@@H]2C(=O)N1CCc2cc(OC)c(OC)cc2C1,-0.0007
6,COCCOC(=O)N1C(=O)[C@@]2(c3cc(C#CC4(O)CCCCCC4)ccc31)[C@H](C(=O)N1CCCCCCC1)[C@H]1C(=O)O[C@H](c3ccccc3)[C@H](c3ccccc3)N1[C@@H]2c1ccccc1OCCO,0.495
7,C=C(COC)/C(=C/C[C@H](OC(=O)c1ccncc1)c1cccc(OCCO)c1)c1cc(C(=O)OC)ccc1OC,-0.139
8,COc1c(C)cc(-c2cc3c(c(-c4ccc(Oc5ccccc5)cc4)n2)[Si](C(C)C)(C(C)C)OC3)cc1C,-0.0947
9,CCOC(=O)C1=CCC(c2ccc(C#N)cc2)N(S(=O)(=O)c2ccc(C)cc2)C1 (stereo unspecified),-0.0297
10,CCOC(=O)C1=C[C@@H](C(C)C)N(S(=O)(=O)c2ccc(C)cc2)[C@H]1c1ccc(C(C)C)cc1,-0.0381
11,CCOC(=O)C1=CCC(C(C)(C)C)N(S(=O)(=O)c2ccc(C)cc2)C1 (stereo unspecified),0.139
12,CCCCC=C[C@@H](NC(=O)c1ccco1)c1ccccc1,0.0836
13,CC(C)(C)N1CC=CC23O[C@@H]4C=CCOC(=O)[C@@H]4[C@H]2C(=O)N(CCCCCO)[C@@H]3C1=O (stereo partly specified),-0.224
14,O=C1C=CC(=O)[C@@H]2CC(COc3ccccc3)=C3[C@@H](CCc4ccccc4)OB(O)C[C@@H]3[C@H]12,0.0338
15,Cc1ccccc1C(O)C1C=CC2C(=O)N(C)C(=O)C2N1N1CCCCC1 (stereo unspecified),-0.0044
16,CCOC(=O)C[C@H]1[C@H](OC(=O)c2ccc(C(=O)c3ccccc3)cc2)[C@@H](NC(=O)C2CCCCC2)c2cc(OCCCO)ccc2N1C(=O)c1ccccc1,0.0546
17,Cc1ccc(S[C@]2(C(=O)NCC(C)C)CC(=O)N(Cc3ccccc3Cl)[C@@H]2c2ccc(CO)cc2)cc1,-0.228
18,COc1cccc(C(=O)O[C@H]2CC[C@]3(C)C4=C(CCC3C2(C)C)[C@]2(C)CC[C@H]([C@H](C)CCCC(C)C)[C@@]2(C)CC4)c1 (stereo partly specified),-0.0158
